These results are taken from a collection of fitness landscapes (doi:10.1126/science.1257360).

Over roughly 140,000 sequences, “enrichment ratio after two sorts for PhoP signalling” has its median near 0; the highest 2% begin near 11. This excerpt belongs to a sample that is enriched for the highest values. Where only a bound is given, the exact number is not on record here.

The labels stand for the following.
B1: PhoQ; a variant is named by its letters at X, in order, P23837 (parent)
chain: MKKLLRLFFPLSLRVRFLLATAAVVLVLSLAYGMVALIGYSVSFDKTTFRLLRGESNLFYTLAKWENNKLHVELPENIDKQSPTMTLIYDENGQLLWAQRDVPWLMKMIQPDWLKSNGFHEIEADVNDTSLLLSGDHSIQQQLQEVREDDDDAEMTHSVAVNVYPATSRMPKLTIVVVDTIPVELKSSYMVWSWFIYVLSANLLLVIPLLWVAAWWSLRPIEALAKEVRELEEHNRELLNPATTRELTSLVRNLNRLLKSERERYDKYRTTLTDLTHSLKTPLXXLQXXLRSLRSEKMSVSDAEPVMLEQISRISQQIGYYLHRASMRGGTLLSRELHPVAPLLDNLTSALNKVYQRKGVNISLDISPEISFVGEQNDFVEVMGNVLDNACKYCLEFVEISARQTDEHLYIVVEDDGPGIPLSKREVIFDRGQRVDTLRPGQGVGLAVAREITEQYEGKIVAGESMLGGARMEVIFGRQHSAPKDE

This experiment covers variants of B1. The experiment is described as follows: enrichment ratio after two sorts for PhoP signalling (ratio (wild type AVST 3.29)); higher = more functional. As to conditions: with PhoP (E. coli).
For the variant FEAI, the enrichment ratio is not above 0.25.

With LSQY, the enrichment ratio is not above 0.25.

On to GALI, for which the enrichment ratio was 14.1.

Consider IILI, for which the enrichment ratio is not above 0.25.

Take NALI: the enrichment ratio was 4.49.

As for GALA, the enrichment ratio came to 2.12.

For KQLI, the enrichment ratio was not above 0.25.

Regarding GYLI, the enrichment ratio was 0.357.

On to GALS, for which the enrichment ratio turned out to be 5.05.

For KALI, the enrichment ratio was not above 0.25.

ITLI: the enrichment ratio is 8.76.

As for GTLI, the enrichment ratio came out at 15.8.

For YALI, the enrichment ratio was 13.3.

For SALI, the enrichment ratio came to 12.2.

On to ERQV, for which the enrichment ratio was not above 0.25.

On to LRKP, for which the enrichment ratio was not above 0.25.

On to KPPH, for which the enrichment ratio was not above 0.25.

For the variant TPRP, the enrichment ratio is not above 0.25.

Take FDPD: the enrichment ratio was not above 0.25.

For PKVE, the enrichment ratio was not above 0.25.

RSAQ: the enrichment ratio is not above 0.25.

For TTLI, the enrichment ratio was 12.4.

With HALI, the enrichment ratio worked out at 12.2.

As to CTLI, the enrichment ratio was not above 0.25.

With LTLI, the enrichment ratio came to 0.384.

In the case of HALA, the enrichment ratio is not above 0.25.

Turning to HFLI, the enrichment ratio is not above 0.25.

For the variant LMQH, the enrichment ratio is not above 0.25.

As for KFYQ, the enrichment ratio was not above 0.25.

For the variant CSGS, the enrichment ratio was not above 0.25.

In the case of WWST, the enrichment ratio is not above 0.25.

As to FRNI, the enrichment ratio was not above 0.25.

As to PVQV, the enrichment ratio was not above 0.25.

As to SPQV, the enrichment ratio was not above 0.25.

Regarding TVEN, the enrichment ratio was not above 0.25.

Take PVQQ: the enrichment ratio is not above 0.25.

As for TVQK, the enrichment ratio amounted to 15.5.

Consider TVQN, for which the enrichment ratio came to 12.1.

As for SPQN, the enrichment ratio was not above 0.25.

On to FVQK, for which the enrichment ratio was not above 0.25.

In the case of SPQQ, the enrichment ratio is not above 0.25.

Turning to TVQV, the enrichment ratio was found to be 12.7.

Turning to TVQQ, the enrichment ratio was 12.6.

With NVQK, the enrichment ratio was not above 0.25.

In the case of DRLY, the enrichment ratio was not above 0.25.

Take RFEM: the enrichment ratio was not above 0.25.

For RQMN, the enrichment ratio is not above 0.25.

Turning to HNHV, the enrichment ratio was not above 0.25.

With THPW, the enrichment ratio is not above 0.25.

Consider LWEP, for which the enrichment ratio is not above 0.25.

Consider VYIW, for which the enrichment ratio was not above 0.25.

On to GCNG, for which the enrichment ratio was not above 0.25.

As to ANGM, the enrichment ratio came out at 21.9.

In the case of ARVA, the enrichment ratio is not above 0.25.

As to ANGH, the enrichment ratio came to 11.6.

In the case of ANGP, the enrichment ratio was not above 0.25.

ANDM: the enrichment ratio was not above 0.25.

As to ARVM, the enrichment ratio came out at 14.7.

With AHGH, the enrichment ratio was not above 0.25.

On to ANGR, for which the enrichment ratio is not above 0.25.

Turning to ANVM, the enrichment ratio came to 14.9.

For the variant ANGD, the enrichment ratio was not above 0.25.

As for ARGM, the enrichment ratio is not above 0.25.

ANDS: the enrichment ratio is not above 0.25.

As for SWFD, the enrichment ratio is not above 0.25.

On to HSAA, for which the enrichment ratio is not above 0.25.

Turning to FPVD, the enrichment ratio is not above 0.25.

Turning to VQYV, the enrichment ratio was not above 0.25.

As for DVLV, the enrichment ratio was not above 0.25.

For PCEH, the enrichment ratio is not above 0.25.

In the case of WFYE, the enrichment ratio is not above 0.25.

For the variant LTRP, the enrichment ratio was not above 0.25.

Consider YRLF, for which the enrichment ratio is not above 0.25.

As for ANPM, the enrichment ratio is not above 0.25.

As to ANCK, the enrichment ratio was 6.46.

On to ANNM, for which the enrichment ratio was determined as 12.9.

For the variant RPWW, the enrichment ratio was not above 0.25.

Turning to HFCW, the enrichment ratio is not above 0.25.

Turning to QNHV, the enrichment ratio is not above 0.25.

With QNGD, the enrichment ratio was not above 0.25.

For the variant QNGM, the enrichment ratio came to 16.

For QNGV, the enrichment ratio came out at 22.1.

As to QRGV, the enrichment ratio is not above 0.25.

Take QNYM: the enrichment ratio is not above 0.25.

On to EKNQ, for which the enrichment ratio was not above 0.25.

NNYE: the enrichment ratio is not above 0.25.

Turning to HMKK, the enrichment ratio is not above 0.25.

For DNAG, the enrichment ratio was not above 0.25.

Consider FMVV, for which the enrichment ratio is not above 0.25.

With MREV, the enrichment ratio is not above 0.25.

Regarding HMSI, the enrichment ratio is not above 0.25.

In the case of QCTL, the enrichment ratio was not above 0.25.

Consider THCQ, for which the enrichment ratio was 14.3.

With YHCQ, the enrichment ratio was not above 0.25.

Consider SHCQ, for which the enrichment ratio was determined as 21.1.

Consider SHCA, for which the enrichment ratio is 2.47.

Turning to SHCI, the enrichment ratio is 6.63.

Take VHCQ: the enrichment ratio is not above 0.25.

PQRE: the enrichment ratio was not above 0.25.

Consider TLYI, for which the enrichment ratio is 0.826.

With RITC, the enrichment ratio is not above 0.25.

Consider RFYH, for which the enrichment ratio was not above 0.25.

As for FWFN, the enrichment ratio is not above 0.25.

For the variant ERAC, the enrichment ratio is not above 0.25.

With SIAL, the enrichment ratio was 15.1.

Regarding RIAL, the enrichment ratio was not above 0.25.

In the case of SAAL, the enrichment ratio came out at 12.8.

Consider KYAL, for which the enrichment ratio was not above 0.25.

For SKRL, the enrichment ratio was not above 0.25.

With SKNL, the enrichment ratio is not above 0.25.

For SRAL, the enrichment ratio was not above 0.25.

Turning to SQAL, the enrichment ratio was determined as 7.54.

As to SKAL, the enrichment ratio worked out at 12.2.

Consider SNAL, for which the enrichment ratio amounted to 12.1.

As for SFAL, the enrichment ratio was not above 0.25.

In the case of SPAL, the enrichment ratio was not above 0.25.

ETHL: the enrichment ratio was not above 0.25.

For VYRH, the enrichment ratio is not above 0.25.

Take PVYN: the enrichment ratio was not above 0.25.

Regarding RLWM, the enrichment ratio was not above 0.25.

Regarding LPNQ, the enrichment ratio is not above 0.25.

Regarding YSKE, the enrichment ratio was not above 0.25.

In the case of NNAF, the enrichment ratio is not above 0.25.

Consider TTGS, for which the enrichment ratio was determined as 8.05.

As to WDHH, the enrichment ratio was not above 0.25.

As to GVIH, the enrichment ratio was not above 0.25.

In the case of QAPP, the enrichment ratio is not above 0.25.

On to SSAL, for which the enrichment ratio came out at 12.2.

For the variant NSAL, the enrichment ratio was not above 0.25.

WIAL: the enrichment ratio was not above 0.25.

In the case of TTAL, the enrichment ratio was found to be 18.4.

Consider STAL, for which the enrichment ratio came out at 11.5.

For MTAL, the enrichment ratio is 5.98.

In the case of QEAL, the enrichment ratio was not above 0.25.

With YTAL, the enrichment ratio was not above 0.25.

Take SLAL: the enrichment ratio worked out at 10.6.

For NIAL, the enrichment ratio was 1.57.

In the case of ITAL, the enrichment ratio worked out at 0.733.

Take TIAL: the enrichment ratio is 12.9.

Regarding YSQQ, the enrichment ratio was not above 0.25.

For PRCN, the enrichment ratio is not above 0.25.

As to RSCH, the enrichment ratio is not above 0.25.

As to DCRN, the enrichment ratio was not above 0.25.

Regarding MFPC, the enrichment ratio is not above 0.25.

Turning to YLTE, the enrichment ratio is not above 0.25.

Turning to NVTL, the enrichment ratio is not above 0.25.

In the case of MMTL, the enrichment ratio stood at 13.2.

TSTL: the enrichment ratio was 20.7.

Regarding MATL, the enrichment ratio worked out at 7.59.

Consider METL, for which the enrichment ratio turned out to be 3.99.

On to WITL, for which the enrichment ratio is 0.966.

Take FVLT: the enrichment ratio is not above 0.25.

In the case of WYAY, the enrichment ratio was not above 0.25.

With KNFK, the enrichment ratio was not above 0.25.

Consider MYGA, for which the enrichment ratio was not above 0.25.

Take GWFA: the enrichment ratio was not above 0.25.

RSRM: the enrichment ratio was not above 0.25.

With KCLN, the enrichment ratio is not above 0.25.

For GCLA, the enrichment ratio was found to be 6.8.

In the case of GCLT, the enrichment ratio amounted to 6.49.

For GCLN, the enrichment ratio was 11.5.

Regarding GCNL, the enrichment ratio is not above 0.25.

Turning to GCLS, the enrichment ratio stood at 19.3.

In the case of VRSC, the enrichment ratio was not above 0.25.

For the variant YKWM, the enrichment ratio was not above 0.25.

NGSC: the enrichment ratio is not above 0.25.

On to GGSC, for which the enrichment ratio stood at 9.93.

In the case of FFSC, the enrichment ratio is not above 0.25.

In the case of QGSC, the enrichment ratio was 12.

FVSC: the enrichment ratio is not above 0.25.

As for TGSC, the enrichment ratio came to 20.2.

Consider FEYD, for which the enrichment ratio is not above 0.25.

Turning to FCVK, the enrichment ratio was not above 0.25.

Take ESKA: the enrichment ratio is not above 0.25.

In the case of NEVN, the enrichment ratio was not above 0.25.

Take VAFL: the enrichment ratio was 3.05.

Consider WLWC, for which the enrichment ratio was not above 0.25.

In the case of QCNL, the enrichment ratio is not above 0.25.

Turning to QCWI, the enrichment ratio came out at 37.7.

QCWL: the enrichment ratio amounted to 13.1.

As for GGWL, the enrichment ratio was not above 0.25.

Consider QCGD, for which the enrichment ratio is not above 0.25.

In the case of QCDS, the enrichment ratio was not above 0.25.

In the case of VIGT, the enrichment ratio was not above 0.25.

Take IMSW: the enrichment ratio is not above 0.25.

As for VEWG, the enrichment ratio stood at 18.1.

Take VLWH: the enrichment ratio was not above 0.25.

Consider VEWI, for which the enrichment ratio is 12.2.

On to VRWH, for which the enrichment ratio was not above 0.25.

Take VEWH: the enrichment ratio was determined as 13.7.

For the variant VLWG, the enrichment ratio was not above 0.25.

With VRWG, the enrichment ratio was not above 0.25.

VEWS: the enrichment ratio is 2.49.

For VELA, the enrichment ratio was not above 0.25.

In the case of PTWI, the enrichment ratio is not above 0.25.
